Compounds with a hit are over-represented: about 1.2% of the library has one in this group of screens.
gsp agonist – qHTS for Agonist of gsp, the Etiologic Mutation Responsible for Fibrous Dysplasia/McCune-Albright Syndrome: qHTS; gsp mutant cells, cAMP HTRF, 30 min; Potency, µM (top dose mostly 76.9 µM), inactives show at the top dose activation (cAMP increase), most hits filed as activators; actives 0.13% (n = 340,000); active means well fitted activation curve with a large enough effect; inconclusive means small, poorly fitted or top-dose-only effect, or another doubt; inactive means no such curve, though single readings can be large or run the other way; cell line not stated here;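 further: phosphodiesterase inhibitor Ro 20-1724 added with compounds to block cAMP breakdown; potency means the concentration at half of the fitted maximal effect; nearly all actives have a fitted effect of over 60% in size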
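Cells stably selected in G418 were plated at 2000/well, grown 16-24 hr, then given compounds in DMSO with the PDE inhibitor […] (300 uM solution added) for 30 min at 37C; cAMP was read by HTRF.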
gsp antag – qHTS for Antagonists of gsp, the Etiologic Mutation Responsible for Fibrous Dysplasia/McCune-Albright Syndrome: qHTS. gsp-mutant cells, cAMP HTRF, 30 min. Potency, µM (highest dose often 76.9 µM), without a hit: at the highest dose activity change, negative = inhibition, actives largely listed as inhibitors. actives 0.4% (n = 340,000). AID 624288, 2012; calls by dose curve; cell line not stated here;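 further: intracellular cAMP measured with PDE inhibitor Ro 20-1724 present during compound exposure; potency means the concentration at half of the fitted maximal effect; on the % scale 0 is the no-effect control and ±100 the full control effect; nearly all actives have a fitted effect of over 65% in size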
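HTRF cAMP read-out (cAMP-d2 plus anti-cAMP antibody-K in lysis buffer, 30 min RT). Before lysis, cells are exposed to compounds with […] for 30 min at 37C in DPBS containing Ca/Mg, BSA and Tween 20.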
RXFP1 antagonist – qHTS Assay for Antagonists of the Relaxin Receptor RXFP1. AID 1259400, 2018. activity change, negative = inhibition, % at 57.5 µM. actives 0.59% (n = 350,000). HEK293-RXFP1, relaxin-stimulated cAMP HTRF, 30 min; active compounds read low;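 active means activity change of -60% or lower, but not beyond a set lower limit; inconclusive means change between -60% and -40%, or beyond the set limit; inactive means change above -40%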; further: on the % scale 0 is the no-effect control and ±100 the full control effect
Target sequence (Q9HBX9 whole entry, looked up): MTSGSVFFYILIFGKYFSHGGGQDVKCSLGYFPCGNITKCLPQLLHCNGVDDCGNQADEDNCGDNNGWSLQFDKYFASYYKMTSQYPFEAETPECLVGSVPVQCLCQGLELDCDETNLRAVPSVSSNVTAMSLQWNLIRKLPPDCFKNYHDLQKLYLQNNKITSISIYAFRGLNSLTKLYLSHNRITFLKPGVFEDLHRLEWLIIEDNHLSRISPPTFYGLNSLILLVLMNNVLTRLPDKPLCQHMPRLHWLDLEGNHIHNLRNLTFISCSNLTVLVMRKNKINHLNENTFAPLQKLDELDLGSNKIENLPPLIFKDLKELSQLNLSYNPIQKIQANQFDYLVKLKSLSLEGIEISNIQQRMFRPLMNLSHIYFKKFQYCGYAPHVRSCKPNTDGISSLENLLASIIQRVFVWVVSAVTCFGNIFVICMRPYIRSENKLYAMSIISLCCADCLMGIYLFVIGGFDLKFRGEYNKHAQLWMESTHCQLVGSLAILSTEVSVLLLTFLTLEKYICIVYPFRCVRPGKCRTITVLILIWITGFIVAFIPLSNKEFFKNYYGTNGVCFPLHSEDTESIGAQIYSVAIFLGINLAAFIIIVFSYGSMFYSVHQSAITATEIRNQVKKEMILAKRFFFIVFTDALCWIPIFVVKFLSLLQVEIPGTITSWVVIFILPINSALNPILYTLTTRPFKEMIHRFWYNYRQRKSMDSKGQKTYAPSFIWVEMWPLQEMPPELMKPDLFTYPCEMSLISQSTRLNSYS
Akt phos inh – HTS Assay for Inhibitors of Akt Phophorylation: Primary Screen; Neuro2A IGF-stimulated pAkt S473 HTRF, 20 min; active compounds read low; activity change, % for hits at 50 µM; actives 0.32% (n = 360,000); in the data active means activity change below about -80%; inconclusive means mostly about -51% to -80%; further: on the % scale 0 is the no-effect control and ±100 the full control effect
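Single-point screen (50 µM final compound) in Neuro2A cells stimulated 20 min with 6 nM IGF at 37 deg C. After lysis, Ser473-phosphorylated Akt read by HTRF (ex 330 nm, em 615/665 nm) as the 665/615 ratio.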
RXFP1 agonist – qHTS Assay for Agonists of the Relaxin Receptor RXFP1; HEK293T-RXFP1 cAMP TR-FRET, 30 min; response scale: percent of porcine relaxin response, buffer zero; Potency, µM (top dose mostly 57.5 µM), for inactives: at the highest dose activation, most hits filed as activators; actives 0.3% (n = 370,000); active means well fitted activation curve with a large enough effect; inconclusive means small, poorly fitted or top-dose-only effect; further: potency means the concentration at half of the fitted maximal effect; on the % scale 0 is the no-effect control and ±100 the full control effect; nearly all actives have a fitted effect of over 60% in size
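HEK293 cells stably expressing RXFP1, treated 30 min at 37C with compounds plus PDE4 inhibitor Ro 20174; cAMP measured by HTRF TR-FRET. Normalized to buffer and 29 nM porcine relaxin; EC50 by Hill fit.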
* hit, by the source's call; i = inactive; ? = inconclusive; nt = no result given; [ ] = remark or other dose.

SMILES	gsp agonist	gsp antag	RXFP1 antagonist	Akt phos inh	RXFP1 agonist
Brc1ccc(CSc2ncn[nH]2)cc1	-2.0%	31.6µM*	5.6	i	0.4%
CN1CCCC(CC2Oc3ccccc3Sc3ccccc32)C1 (configuration not stated)	-14.0%[15.4 µM]	22.7%	-81.4*	i	-1.5%
Brc1ccc(-c2nnc3sc(CN4CCC5(CC4)OCCO5)cn23)cc1	23.2%	1.8%	-2.9	-101.8%*	8.7%
O=C(NNC(=S)NC(=O)c1ccccc1Cl)c1cccc([N+](=O)[O-])c1	8.5%[15.4 µM]	-4.0%	8.7	i	2.0%
O=C(CN1CCCCC1)Nc1c2c(nc3ccccc13)N(c1ccccc1)CC2	?	11.9%	48.3	i	25.1µM*
CN(C)C(=O)CNC(=O)Cc1ccccc1	nt	nt	19.6	nt	nt
Cc1ccc(O)c(-c2n[nH]c3c2C(c2ccc(F)cc2)N(Cc2ccco2)C3=O)c1 (configuration not stated)	nt	nt	-63.9*	nt	-0.5%
CC(C)(C)C(=O)NC(=S)NNC(=O)C(c1ccccc1)c1ccccc1	-2.6%	-1.0%	-94.4*	i	0.4%
COc1cccc(/C=N/Nc2ccccc2C(=O)O)c1O	?	?	-4.2	i	0.0%
CCOC(=O)Cc1csc(NC(=O)COc2ccccc2)n1	?	6.3%	3.2	i	2.0%
O=C(Nc1ccc(S(=O)(=O)N2CCCC2)cc1)c1cccs1	-6.6%[15.4 µM]	nt	-10.9	i	-1.9%
CC(C)(C)OC(=O)N1CCC(c2c(C(=O)N3CCN(c4ncccn4)CC3)cnn2-c2ccc(F)cc2)CC1	nt	nt	-6.9	nt	-0.8%
COC(=O)c1sc(NC(=S)NC(=O)c2ccccc2F)nc1C	?	-6.3%	-4.1	i	35.5µM*
Cc1cc(C)c(C#N)c(SCc2ccc(C(=O)O)cc2)n1	-2.7%	39.8µM*	-18.6	i	-1.1%
Cc1ccc(C)c(NC(=O)Cn2cc(C(=O)C3CCCCC3)c3ccccc32)c1	nt	nt	-14.2	nt	1.6%
COC(=O)c1ccccc1NC(=O)c1noc2c1CSc1ccccc1-2	nt	nt	-0.8	nt	-1.3%
CCOc1ccccc1C(=O)N(Cc1cc(OC)c(OC)c(OC)c1)c1ccccn1	nt	nt	nt	nt	1.0%
COc1cccc(NC(=O)CCc2nnc3n(CC(C)C)c(=O)c4ccccc4n23)c1	nt	nt	-4.5	nt	13.3%
O=C(NC(=S)NCCN1CCOCC1)c1ccc(F)cc1	?	3.8%	-7.7	i	-1.4%
Cn1c(=O)c2c(nc(CCC3CCCC3)n2C)n(C)c1=O	11.2µM*	22.6%	5.3	i	nt
CCOc1cc(/C=N/NC(=O)c2ccccn2)ccc1OC(=O)c1ccc(F)cc1	-55.0%	-7.8%	-93.3*	i	2.5%
CCc1ccccc1N(C(=O)c1snc(C(N)=O)c1N)C(C(=O)NCC1CCCO1)c1ccc(N(C)C)cc1 (configuration not stated)	-15.8%[15.4 µM]	nt	-23.6	i	?
CS(=O)(=O)c1ncc(Cl)c(C(=O)Nc2ccc(N3CCOCC3)cc2)n1	0.6%	1.8%	-14.3	i	0.2%
CCOc1ccc(C2C=C(c3ccc(C)cc3)Nc3nnnn32)cc1 (configuration not stated)	11.5%	39.8µM*	8.6	i	0.7%

From PubChem
